mHTT-CaM PPI inh: inhibitors of human mutant huntingtin-calmodulin interaction. P42858. AlphaScreen His-mHTT/GST-CaM binding, luminescence. inhibition, % at 15 µM. hit rate 3.6% among 190,000
Target sequence (P42858 whole entry, looked up, change not shown): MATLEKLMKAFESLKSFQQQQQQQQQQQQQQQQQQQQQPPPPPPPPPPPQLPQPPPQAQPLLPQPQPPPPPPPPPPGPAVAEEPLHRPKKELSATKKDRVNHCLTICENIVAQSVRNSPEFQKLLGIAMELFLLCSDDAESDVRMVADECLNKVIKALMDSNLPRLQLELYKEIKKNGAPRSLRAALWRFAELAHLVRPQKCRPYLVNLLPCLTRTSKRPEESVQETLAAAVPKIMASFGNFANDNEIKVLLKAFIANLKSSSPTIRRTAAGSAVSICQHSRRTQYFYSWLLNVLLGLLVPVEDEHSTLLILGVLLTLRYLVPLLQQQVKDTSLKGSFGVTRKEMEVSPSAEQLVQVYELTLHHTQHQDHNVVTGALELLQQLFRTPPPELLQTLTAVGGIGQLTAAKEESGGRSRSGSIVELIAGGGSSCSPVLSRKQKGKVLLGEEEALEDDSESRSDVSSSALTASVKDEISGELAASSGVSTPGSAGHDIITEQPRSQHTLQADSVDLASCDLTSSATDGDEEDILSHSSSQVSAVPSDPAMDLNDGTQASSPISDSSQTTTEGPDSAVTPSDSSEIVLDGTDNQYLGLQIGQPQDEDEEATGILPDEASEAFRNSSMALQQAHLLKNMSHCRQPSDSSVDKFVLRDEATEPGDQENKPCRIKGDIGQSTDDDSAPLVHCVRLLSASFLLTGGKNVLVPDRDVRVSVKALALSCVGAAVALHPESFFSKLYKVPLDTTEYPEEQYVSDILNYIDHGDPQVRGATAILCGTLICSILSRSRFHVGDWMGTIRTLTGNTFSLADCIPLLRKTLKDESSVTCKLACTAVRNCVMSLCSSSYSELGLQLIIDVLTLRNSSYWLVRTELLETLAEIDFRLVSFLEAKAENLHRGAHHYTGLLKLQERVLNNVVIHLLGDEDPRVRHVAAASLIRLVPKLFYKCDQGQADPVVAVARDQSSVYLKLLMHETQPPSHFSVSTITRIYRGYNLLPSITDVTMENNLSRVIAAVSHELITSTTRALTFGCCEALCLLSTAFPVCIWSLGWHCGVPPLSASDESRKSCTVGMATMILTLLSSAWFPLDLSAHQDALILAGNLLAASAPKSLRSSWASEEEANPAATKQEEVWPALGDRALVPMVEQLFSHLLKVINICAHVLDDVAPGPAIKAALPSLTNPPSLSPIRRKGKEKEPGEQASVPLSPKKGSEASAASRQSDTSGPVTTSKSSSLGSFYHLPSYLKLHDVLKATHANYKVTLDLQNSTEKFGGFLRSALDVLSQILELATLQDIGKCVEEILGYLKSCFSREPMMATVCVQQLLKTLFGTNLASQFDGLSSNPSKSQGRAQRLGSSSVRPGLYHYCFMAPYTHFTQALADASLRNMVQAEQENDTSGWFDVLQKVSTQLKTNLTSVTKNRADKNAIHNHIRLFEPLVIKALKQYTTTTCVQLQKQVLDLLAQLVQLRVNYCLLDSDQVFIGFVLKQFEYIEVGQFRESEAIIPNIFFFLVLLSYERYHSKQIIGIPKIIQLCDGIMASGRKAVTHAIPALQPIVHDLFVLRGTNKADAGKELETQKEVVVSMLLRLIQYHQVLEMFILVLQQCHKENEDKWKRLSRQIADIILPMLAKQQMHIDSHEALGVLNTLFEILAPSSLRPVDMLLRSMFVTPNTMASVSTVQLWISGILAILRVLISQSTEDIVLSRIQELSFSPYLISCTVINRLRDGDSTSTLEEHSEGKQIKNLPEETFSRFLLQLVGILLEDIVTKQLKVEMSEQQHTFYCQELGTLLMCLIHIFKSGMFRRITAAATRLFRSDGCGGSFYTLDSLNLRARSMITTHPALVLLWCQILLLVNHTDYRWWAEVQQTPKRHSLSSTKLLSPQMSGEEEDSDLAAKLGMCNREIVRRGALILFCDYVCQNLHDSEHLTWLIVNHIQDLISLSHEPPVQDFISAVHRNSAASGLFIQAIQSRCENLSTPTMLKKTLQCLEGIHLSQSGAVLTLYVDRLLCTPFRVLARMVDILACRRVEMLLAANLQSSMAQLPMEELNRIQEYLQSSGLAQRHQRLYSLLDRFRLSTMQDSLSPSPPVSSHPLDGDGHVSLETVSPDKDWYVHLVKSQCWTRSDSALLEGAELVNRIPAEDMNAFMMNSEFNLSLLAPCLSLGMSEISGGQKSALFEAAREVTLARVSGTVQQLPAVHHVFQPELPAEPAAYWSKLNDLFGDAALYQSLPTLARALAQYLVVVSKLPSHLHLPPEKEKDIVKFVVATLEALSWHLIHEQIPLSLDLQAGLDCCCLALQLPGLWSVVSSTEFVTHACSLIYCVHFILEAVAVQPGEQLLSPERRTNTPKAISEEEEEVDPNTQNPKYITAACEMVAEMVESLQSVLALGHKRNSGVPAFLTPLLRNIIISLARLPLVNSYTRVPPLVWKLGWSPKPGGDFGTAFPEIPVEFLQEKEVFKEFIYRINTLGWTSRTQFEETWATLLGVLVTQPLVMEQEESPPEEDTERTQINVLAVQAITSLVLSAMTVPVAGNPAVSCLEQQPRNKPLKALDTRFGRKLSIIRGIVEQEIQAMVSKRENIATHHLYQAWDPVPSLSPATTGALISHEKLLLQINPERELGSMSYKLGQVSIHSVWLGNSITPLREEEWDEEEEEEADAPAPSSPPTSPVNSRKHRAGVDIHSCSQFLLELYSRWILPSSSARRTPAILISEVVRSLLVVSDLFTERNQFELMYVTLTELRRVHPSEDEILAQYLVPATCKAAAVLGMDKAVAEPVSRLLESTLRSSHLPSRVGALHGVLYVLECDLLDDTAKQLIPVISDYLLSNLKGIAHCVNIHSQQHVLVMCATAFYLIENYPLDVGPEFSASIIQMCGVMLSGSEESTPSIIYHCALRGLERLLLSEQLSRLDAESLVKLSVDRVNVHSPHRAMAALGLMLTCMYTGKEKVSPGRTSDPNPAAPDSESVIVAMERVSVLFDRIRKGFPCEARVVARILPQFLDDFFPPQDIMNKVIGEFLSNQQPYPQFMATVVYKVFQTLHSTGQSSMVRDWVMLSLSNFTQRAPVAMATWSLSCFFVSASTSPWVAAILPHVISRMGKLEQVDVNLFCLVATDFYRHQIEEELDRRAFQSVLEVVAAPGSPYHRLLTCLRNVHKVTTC
Pf apPOL block: Pf-apPOL DNA polymerase inhibition; Recombinant Pf-apPOL, molecular beacon fluorescence, 1.5 h; hit rate 0.25% among 210,000; inhibition, % at 10 µM; AID 1794808
Large screens that a line does not name were inactive; ! = a repeat was not active. Many of the other results were omitted from the sample, so hits are more common in it than they were. No stated cut-off is given here; in the data, active means inhibition above about 50%; inactive means the rest.

CCNC(=O)CCC(=O)N1CC2CCCN2c2ccccc21 (centres undefined)	none
CC(=O)Nc1ccc(C(=O)NCc2ccc(F)c(Cl)c2)c(N2CCCCC2)c1	mHTT-CaM PPI inh 98.7
O=C1CS/C(=C(\C(Cl)=C(Cl)Cl)[N+](=O)[O-])N1c1ccc(F)cc1	none
O=[N+]([O-])/C(C(=C(Cl)Cl)N1CCCCCC1)=C1\NCCO1	none
Cc1ccccc1Nc1nc(-c2c(C)nc3sccn23)cs1	mHTT-CaM PPI inh 56.0
Cc1oc(C2CCN(S(=O)(=O)c3ccccc3Cl)CC2)nc1C(=O)N1CCCC1	none
Cc1ccc(NC(=O)Cn2nc(N(C)C)c3ccccc3c2=O)cc1	none
O=C1CC(C(=O)N2CCN(Cc3ccccc3)CC2)CN1CCc1c[nH]c2ccc(F)cc12 (centres undefined)	mHTT-CaM PPI inh 55.1
Cc1ccc(S(=O)(=O)NCCC(O)C(C)(C)C)cc1Cl (centres undefined)	none
CCn1ccc2sc(C)c(C(=O)N3CCCCC3)c2c1=O	none
O=[N+]([O-])c1ccc(C2CNC(c3ccccc3)O2)cc1 (centres undefined)	none
CC(C)Cc1nn2c(N)c(C=C3C=Nc4ccccc43)c(=O)nc2s1	none
COCCn1cc2c3c(cccc31)CN(C(=O)COc1cccc(C)c1)CC2	none
O=C(Cc1ccc(F)cc1)Nc1nnc(C2=COCCO2)o1	mHTT-CaM PPI inh 51.1
COc1ccc(-c2[nH]nc3c2C2(C(C#N)=C(N)O3)c3ccccc3-c3ccccc32)cc1	mHTT-CaM PPI inh 79.0
O=[N+]([O-])c1cc(F)c(N2CCCCCC2)cc1N1CCCC1	mHTT-CaM PPI inh 72.0
Cc1oc2ccc(OCc3cccc(F)c3)cc2c1C(=O)O	Pf apPOL block 56
CCOc1cc([N+](=O)[O-])cc(/C=C2/SC(=Nc3ccccc3)NC2=O)c1O	none
N#CC(C#N)C(C#N)(C#N)C1CCC/C(=C\c2ccco2)C1=O (centres undefined)	mHTT-CaM PPI inh 99.0
COCCNC(=O)c1cc2n(n1)CCCN(Cc1ccc(F)cc1)C2=O	none
CC(C)CC(C(O)=C(C#N)c1nc2ccccc2[nH]1)N1C(=O)c2ccccc2C1=O (centres undefined)	mHTT-CaM PPI inh 92
O=C(CCc1cccc2[nH]ccc12)Nc1ccc2c(c1)OCCO2	none
COc1ccc(C2/C=C\CN(C(=O)C3CCCC3)[C@@H](C)C(=O)N2Cc2ccc(F)cc2)cc1 (some centres undefined)	none
O=C1C=CC(=O)N1c1cc(Sc2ccc(F)cc2)cc([N+](=O)[O-])c1	mHTT-CaM PPI inh 85
COc1ccc(C(=O)N2CCN=C2N2CCC(C)CC2)cc1	none
O=C(c1cc2c(=O)n(Cc3ccccc3)ccc2s1)N1CCOCC1	none
COc1ccc(C(/C=C2\N(C)c3ccccc3C2(C)C)C[N+](=O)[O-])cc1 (centres undefined)	none
CCOC(=O)N1CCN(C(=O)CSc2ncnc3c2cnn3-c2ccc(F)cc2)CC1	none
CC(=O)NCc1cn[nH]c1-c1ccc(C)cc1	none
CCCCC[C@H](C)N1C[C@@H](COCc2ccccc2)Oc2cc(N3CC[C@H](O)C3)ccc2S1(=O)=O	mHTT-CaM PPI inh 88
Clc1ccccc1C1Cn2cnc(-c3nc(-c4ccccn4)no3)c2CO1 (centres undefined)	mHTT-CaM PPI inh 100
O=C(c1ccco1)N1CCN(c2cccc3[nH]ccc23)CC1	none (no result: mHTT-CaM PPI inh)
O=C(c1ccccc1)N1CCC2(CC1)NC(=O)N(Cc1ccccc1Cl)C2=O	none
CCc1ccc(-c2noc(CN3C(=O)COc4cc(Cl)ccc43)n2)cc1	none
COc1ccc(-c2csc(Nc3ccc(NC(C)=O)cc3)n2)cc1OC	none
CCCn1cnnc1C1CCN(C(=O)c2ccc(C)nc2)CC1	none
Cc1ccc(NC(=O)N2CCCC2c2ccccc2Cl)cc1 (centres undefined)	none
CC1=NN(C(=O)c2ccccc2Cl)C(O)(c2ccc(Cl)cc2)C1 (centres undefined)	none
O=C(COc1ccc(F)cc1)N1CCC(n2nc(-c3ccsc3)ccc2=O)CC1	mHTT-CaM PPI inh 92
CC1CCCC(NC(=O)CCSCc2cccc(Cl)c2)C1C (centres undefined)	none
Cc1nc(CNC(=O)C2CCN(C(=O)Nc3cccc(Br)c3)CC2)cs1	none
CC(C)NC(=O)c1ccc2ncc3c(=O)n(-c4ccc(Cl)cc4)[nH]c3c2c1	mHTT-CaM PPI inh 51
O=C(O)c1cccc(N2N=C(C(F)(F)F)/C(=C/c3ccc(-c4ccccc4[N+](=O)[O-])o3)C2=O)c1	none
Cc1cc(-c2nc(-c3ccnn3S(=O)(=O)c3cccc(C(F)(F)F)c3)cs2)no1	none (no result: mHTT-CaM PPI inh)
Cc1cccc(CNC(=O)c2nn(C)c3c2CN(C(=O)c2cccc(C)c2)CC3)c1	mHTT-CaM PPI inh 74
CCC(C)(C#CCN1CCCC1)OCCC#N (centres undefined)	none (no result: Pf apPOL block)
C1CCCN(C2CCN(C3CC4CCC3C4)CC2)CC1 (centres undefined)	mHTT-CaM PPI inh 81
COc1ccc(CNC(=O)C2=C3CCCN3c3ccccc3S2(=O)=O)cc1	none
CSc1cccc(NS(=O)(=O)c2cc3c(s2)CCN(C(=O)C2CC2)C3)c1	none
O=C(NCc1cc(-c2cccs2)on1)c1ccc(=O)oc1	none
COc1cccc(-n2c(SCC(=O)N3CCCC3)nc3n[nH]c(C)c3c2=N)c1	none
CC(=O)N1c2ccccc2NC2=C(C(=O)CC(C)(C)C2)C1c1cccc(Br)c1 (centres undefined)	none
O=C(c1cccc([N+](=O)[O-])c1)c1ccc(Cl)c(Cl)c1	none
O=C(NCCCN1CCCC1)c1ccn2c(-c3ccccc3)nnc2c1	none
CCOc1ccc(C2C(C#N)=C(N)OC3=C2C(=O)CC(C)(C)C3)cc1 (centres undefined)	none
CCN1C(=O)c2ccc(C(=O)Nc3ccc(C)cc3[N+](=O)[O-])cc2C1=O	none
Cc1ccc([C@H]2C[C@H](O)[C@@H](n3cc(-c4ccc(F)cc4)nn3)CN2Cc2cccs2)cc1	none
O=C(CN1CCCCC1)N1N=C(c2ccccc2)CC1c1ccc2c(c1)OCO2 (centres undefined)	none
COc1ccccc1CNC(=O)CN(C)S(=O)(=O)c1ccc2[nH]c3c(c2c1)CCCC3	mHTT-CaM PPI inh 57.8
O=S(=O)(c1ccc2nncn2c1)N(Cc1ccccc1Cl)c1ccccc1	none
COc1cc2c(cc1OC)C(c1ccc(Cl)cc1)OC1=C2C(=O)c2ccccc21 (centres undefined)	mHTT-CaM PPI inh 68!
CN1C(=O)C2(CCN(C(=O)Nc3ccc4c(c3)OCCO4)C2)c2ccccc21 (centres undefined)	none
CC(C)NC(=O)c1csc(COc2ccc(Cl)cc2)n1	none
O=C(Cc1cccc(F)c1)Nc1nnc(C2CC(=O)N(c3ccc(F)cc3)C2)o1 (centres undefined)	mHTT-CaM PPI inh 73.9
Cc1ccc(NC(=O)CC2COc3ccccc3NC2=O)c(C)c1 (centres undefined)	none
CCc1ccc(OCCNc2cc(N3CC(C)NC(C)C3)ccc2[N+](=O)[O-])cc1 (centres undefined)	mHTT-CaM PPI inh 100
COc1ccc(OCC(=O)N2CCC(n3nc(-c4ccsc4)ccc3=O)CC2)cc1	mHTT-CaM PPI inh 88
C=CCSc1nc2c(c(-c3ccc(C)o3)c1C#N)CCCC2	none
COc1ccc(-n2c(SCC(=O)N3CCCCC3)nc(O)c(Cc3ccccc3)c2=O)cc1	none

Source: PubChem
